# Experimental data taken from the supplement of paper PMC12340641.
# Counter-ions that a name gives are not always drawn.
# Target: IKZF1 (dCK*-IKZF1 fusion in HEK293FT) (UniProt Q13422)
# Test: inhibition of IKZF1 HTRF signal (DMSO = 0%, pomalidomide 10 uM = 100%); higher = lower IKZF1 protein level
# Settings: compound concentration: 5 uM, overnight (~20 h)
# Method in brief: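 Values are percent inhibition of IKZF1 signal, normalised plate by plate against vehicle and a reference degrader. HEK293FT cells stably expressing an IKZF1 fusion were seeded at 2000 per well in 384-well plates and exposed to 5 μM compound in single wells overnight at 37 °C. After 30 min lysis at room temperature, lysates were incubated overnight with a commercial HTRF total-IKZF1 antibody kit, and the background-subtracted 665/620 nm time-resolved FRET ratio was read. On each plate, vehicle was set at 0% and the reference degrader at 100%.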
# Sequence of IKZF1 (dCK*-IKZF1 fusion in HEK293FT) (Q13422 whole entry, looked up, the tested form may be a part): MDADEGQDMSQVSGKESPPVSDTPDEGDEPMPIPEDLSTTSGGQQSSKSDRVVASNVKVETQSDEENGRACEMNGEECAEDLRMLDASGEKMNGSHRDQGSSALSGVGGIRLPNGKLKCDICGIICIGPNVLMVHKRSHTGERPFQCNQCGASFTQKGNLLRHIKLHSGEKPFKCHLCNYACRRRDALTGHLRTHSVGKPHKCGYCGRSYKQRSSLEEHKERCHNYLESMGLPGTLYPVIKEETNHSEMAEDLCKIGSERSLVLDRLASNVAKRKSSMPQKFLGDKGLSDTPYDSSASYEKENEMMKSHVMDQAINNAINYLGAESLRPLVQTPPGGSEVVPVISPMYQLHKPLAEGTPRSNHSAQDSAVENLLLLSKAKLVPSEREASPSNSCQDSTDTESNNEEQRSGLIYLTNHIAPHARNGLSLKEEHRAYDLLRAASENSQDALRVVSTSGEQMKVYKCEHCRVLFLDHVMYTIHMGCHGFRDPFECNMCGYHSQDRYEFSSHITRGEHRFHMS
row,Compound,inhibition of IKZF1 HTRF signal [%]
1,CC1(S(=O)(=O)[O-])CC(=O)c2ccccc2C1=O (stereo unspecified) [menadione-bisulfite],9.55
2,CCOC(=O)C1=C[C@]2(CC)CCCN3CCc4c(n1c1ccccc41)[C@@H]32,-26.3
3,Nc1ccc2ncnc(NCCc3ccc(Oc4ccccc4)cc3)c2c1,20.9
4,O=C(N/N=C/c1ccccc1O)c1ccccc1O,-40.4
5,CCOC(=O)CC(=O)N1CCSC1COc1ccccc1OC (stereo unspecified) [Moguisteine],-1.23
6,CCN(CC)CCNc1ccc(CO)c2sc3ccccc3c(=O)c12 [Hycanthone],-30.4
7,C=C1CCC2[C@](C)(CO)[C@H](O)CC[C@@]2(C)[C@@H]1C/C=C1/C(=O)OC[C@H]1O (stereo partly specified) [Andrographolide],0.47
8,CCc1c2c(nc3ccc(O)cc13)-c1cc3c(c(=O)n1C2)COC(=O)[C@]3(O)CC,36.8
9,CO[C@H]1/C=C/O[C@@]2(C)Oc3c(C)c(O)c4c(O)c(c(C=NN5CCN(C)CC5)c(O)c4c3C2=O)NC(=O)C(C)=CC=CC(C)[C@@H](O)[C@@H](C)[C@H](O)[C@H](C)[C@@H](OC(C)=O)[C@H]1C (stereo partly specified) [Rifampin (Rifampicin)],-102
10,CCn1c(=O)[nH]c2cc(Cl)c(Cl)cc21,-7.25
11,CSCC[C@H](N)C(=O)O [L-methionine],-9.26
12,CC(=C\c1ccc(Cl)cc1)/C(C)=N/O,-25.6
13,O=C(Nc1ccc(Cl)cc1)Nc1ccc(Cl)c(Cl)c1 [Triclocarban],15.1
14,Clc1ccc2c(NCCNc3ccnc4cc(Cl)ccc34)ccnc2c1,-19.4
15,Cc1ccc(S(=O)(=O)c2ccc([N+](=O)[O-])o2)cc1,-48.9
16,CCN(CC)CCCC(C)Nc1c2ccc(Cl)cc2nc2ccc(OC)cc12 (stereo unspecified),57.3
17,CO[C@H]1O[C@@H]2O[C@@]3(C)CC[C@H]4[C@H](C)CC[C@@H]([C@H]1C)[C@@]24OO3 [Artemether],-26.4
18,COc1ccc2c(C)nc(Nc3nc(C)c(C)c(O)n3)nc2c1 [madrasin],-28.1
19,CN(Cc1cnc2nc(N)nc(N)c2n1)c1ccc(C(=O)N[C@@H](CCC(=O)O)C(=O)O)cc1,-18.9

row,Compound,inhibition of IKZF1 HTRF signal [%]
1,Nc1ccc(S(=O)(=O)Nc2ncccn2)cc1,-27.2
2,CCCCCCC[N+](CC)(CC)CCCCc1ccc(Cl)cc1 [clofilium],-21.8
3,CC[C@]1(O)C[C@H]2CN(CCc3c([nH]c4ccccc34)[C@@](C(=O)OC)(c3cc4c(cc3OC)N(C)[C@H]3[C@@](O)(C(=O)OC)[C@H](OC(C)=O)[C@]5(CC)C=CCN6CC[C@]43[C@@H]65)C2)C1 [Vinblastine Sulfate],-11.7
4,CC(=O)c1ccc(S(=O)(=O)NC(=O)NC2CCCCC2)cc1,-56.1
5,Nc1ncn([C@H]2C[C@H](O)[C@@H](CO)O2)c(=O)n1 [Decitabine],12
6,Cc1cc2nc3ccc(N(C)C)cc3[s+]c2cc1N,-22.7
7,c1cc2c(cc1C1CCCCC1)c1c3n2CCNC3CCC1 (stereo unspecified) [tetrindole],-27.2
8,Oc1c(I)cc(I)c(O)c1I [riodoxol],-5.43
9,NC(=O)c1cn([C@@H]2O[C@H](CO)[C@@H](O)[C@H]2O)c2ncnc(N)c2c1=O,-11.4
10,Cc1ccccc1/N=N/c1ccc(NC(=O)c2ccnn2C)c(C)c1,-27
11,CC(C)(C)c1ccc(-c2nc3cccc(N4CCN(Cc5ccc6nccnc6c5)CC4)c3[nH]2)cc1,-23.9
12,O=C1OC2(c3ccc(O)cc3Oc3cc(O)ccc32)c2ccccc21,28.2
13,COc1ccc(Cl)cc1C(=O)NCCc1ccc(S(=O)(=O)NC(=O)NC2CCCCC2)cc1,-51.9
14,O=c1oc(-c2ccc(C(F)(F)F)cc2)nn1Cc1cc(Cl)ccc1O,11.5
15,NC(=O)N1c2ccccc2CC(O)c2ccccc21 (stereo unspecified) [licarbazepine],-28.1
16,O=c1c(-c2ccccc2)c1-c1ccccc1 [diphencyprone],-25.4
17,CCCOc1ccc2nc(NC(=O)OC)[nH]c2c1,-18.4
18,Cc1cc([C@H](C(=O)N2C[C@H](O)C[C@H]2C(=O)N[C@@H](CC(=O)N2CCC(C#Cc3ccc(C(=O)N[C@H]4C(C)(C)[C@H](Oc5ccc(C#N)c(Cl)c5)C4(C)C)cc3)CC2)c2ccccc2)C(C)C)on1,9.95
19,COc1nccnc1NS(=O)(=O)c1ccc(N)cc1 [sulfametopyrazine],6.66

# Tested on: HEK293FT dCK*-only
# Test: relative growth in counter assay (no AraC = 100%, AraC + DMSO = 0%); higher = more growth rescue independent of IKZF1
# Settings: compound concentration: 5 uM; AraC concentration: 0.3 uM; overnight pretreatment + 4 days AraC
# Method in brief: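 This counter assay used HEK293FT cells expressing only an engineered kinase construct, seeded at 300 per well in 384-well plates. Compound was added at 5 μM 2 h after seeding, and after overnight at 37 °C the cells received a nucleoside suicide substrate at 0.3 μM plus medium for 4 days. On day 5, nuclei stained with Hoechst 33342 were counted by imaging, and relative growth was normalised per plate; wells without suicide substrate were set at 100% and wells with substrate plus vehicle at 0%.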
row,Compound,relative growth in counter assay [%]
1,CC1(S(=O)(=O)[O-])CC(=O)c2ccccc2C1=O (stereo unspecified) [menadione-bisulfite],-12.2
2,CCOC(=O)C1=C[C@]2(CC)CCCN3CCc4c(n1c1ccccc41)[C@@H]32,-0.08
3,Nc1ccc2ncnc(NCCc3ccc(Oc4ccccc4)cc3)c2c1,-8.23
4,O=C(N/N=C/c1ccccc1O)c1ccccc1O,0.05
5,CCOC(=O)CC(=O)N1CCSC1COc1ccccc1OC (stereo unspecified) [Moguisteine],6.33
6,CCN(CC)CCNc1ccc(CO)c2sc3ccccc3c(=O)c12 [Hycanthone],-31.9
7,C=C1CCC2[C@](C)(CO)[C@H](O)CC[C@@]2(C)[C@@H]1C/C=C1/C(=O)OC[C@H]1O (stereo partly specified) [Andrographolide],-20.8
8,CCc1c2c(nc3ccc(O)cc13)-c1cc3c(c(=O)n1C2)COC(=O)[C@]3(O)CC,-33.9
9,CO[C@H]1/C=C/O[C@@]2(C)Oc3c(C)c(O)c4c(O)c(c(C=NN5CCN(C)CC5)c(O)c4c3C2=O)NC(=O)C(C)=CC=CC(C)[C@@H](O)[C@@H](C)[C@H](O)[C@H](C)[C@@H](OC(C)=O)[C@H]1C (stereo partly specified) [Rifampin (Rifampicin)],-0.8
10,CCn1c(=O)[nH]c2cc(Cl)c(Cl)cc21,6.81
11,CSCC[C@H](N)C(=O)O [L-methionine],-0.43
12,CC(=C\c1ccc(Cl)cc1)/C(C)=N/O,-1.62
13,O=C(Nc1ccc(Cl)cc1)Nc1ccc(Cl)c(Cl)c1 [Triclocarban],3.72
14,Clc1ccc2c(NCCNc3ccnc4cc(Cl)ccc34)ccnc2c1,-2.86
15,Cc1ccc(S(=O)(=O)c2ccc([N+](=O)[O-])o2)cc1,-34
16,CCN(CC)CCCC(C)Nc1c2ccc(Cl)cc2nc2ccc(OC)cc12 (stereo unspecified),-34.1
17,CO[C@H]1O[C@@H]2O[C@@]3(C)CC[C@H]4[C@H](C)CC[C@@H]([C@H]1C)[C@@]24OO3 [Artemether],-14.4
18,COc1ccc2c(C)nc(Nc3nc(C)c(C)c(O)n3)nc2c1 [madrasin],6.01
19,CN(Cc1cnc2nc(N)nc(N)c2n1)c1ccc(C(=O)N[C@@H](CCC(=O)O)C(=O)O)cc1,-31.2

row,Compound,relative growth in counter assay [%]
1,Nc1ccc(S(=O)(=O)Nc2ncccn2)cc1,-9.24
2,CCCCCCC[N+](CC)(CC)CCCCc1ccc(Cl)cc1 [clofilium],-3.59
3,CC[C@]1(O)C[C@H]2CN(CCc3c([nH]c4ccccc34)[C@@](C(=O)OC)(c3cc4c(cc3OC)N(C)[C@H]3[C@@](O)(C(=O)OC)[C@H](OC(C)=O)[C@]5(CC)C=CCN6CC[C@]43[C@@H]65)C2)C1 [Vinblastine Sulfate],-33.4
4,CC(=O)c1ccc(S(=O)(=O)NC(=O)NC2CCCCC2)cc1,5.07
5,Nc1ncn([C@H]2C[C@H](O)[C@@H](CO)O2)c(=O)n1 [Decitabine],-31.4
6,Cc1cc2nc3ccc(N(C)C)cc3[s+]c2cc1N,-34.5
7,c1cc2c(cc1C1CCCCC1)c1c3n2CCNC3CCC1 (stereo unspecified) [tetrindole],-33
8,Oc1c(I)cc(I)c(O)c1I [riodoxol],2.24
9,NC(=O)c1cn([C@@H]2O[C@H](CO)[C@@H](O)[C@H]2O)c2ncnc(N)c2c1=O,-10.5
10,Cc1ccccc1/N=N/c1ccc(NC(=O)c2ccnn2C)c(C)c1,-9.17
11,CC(C)(C)c1ccc(-c2nc3cccc(N4CCN(Cc5ccc6nccnc6c5)CC4)c3[nH]2)cc1,5.2
12,O=C1OC2(c3ccc(O)cc3Oc3cc(O)ccc32)c2ccccc21,-3.82
13,COc1ccc(Cl)cc1C(=O)NCCc1ccc(S(=O)(=O)NC(=O)NC2CCCCC2)cc1,-0.06
14,O=c1oc(-c2ccc(C(F)(F)F)cc2)nn1Cc1cc(Cl)ccc1O,-6.2
15,NC(=O)N1c2ccccc2CC(O)c2ccccc21 (stereo unspecified) [licarbazepine],-2.99
16,O=c1c(-c2ccccc2)c1-c1ccccc1 [diphencyprone],-31.8
17,CCCOc1ccc2nc(NC(=O)OC)[nH]c2c1,-15.2
18,Cc1cc([C@H](C(=O)N2C[C@H](O)C[C@H]2C(=O)N[C@@H](CC(=O)N2CCC(C#Cc3ccc(C(=O)N[C@H]4C(C)(C)[C@H](Oc5ccc(C#N)c(Cl)c5)C4(C)C)cc3)CC2)c2ccccc2)C(C)C)on1,5.85
19,COc1nccnc1NS(=O)(=O)c1ccc(N)cc1 [sulfametopyrazine],-7.5
